# Screens deposited in PubChem by several laboratories.
# Most compounds without a hit are left out; they make up all but 4.6% or so of the library.
# tim10-1 inh: inhibits growth of tim10-1 mutant yeast; S. cerevisiae tim10-1 ts strain growth, BacTiter-Glo, 24 h; inhibition, % at 20 µM; 2.2% of 330,000 active; AID 463190;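 active means inhibition of at least 40%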;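 further: mutant grown at 25 °C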
# PfHsp90 set2: reduces growth (ATP signal) of yeast expressing P. falciparum Hsp90; 0.32% of 310,000 active; inhibition, % at 9.4 µM; S. cerevisiae expressing PfHsp90, BacTiter-Glo ATP, 48 h; yeast lacking PDR1 and PDR3 efflux regulators;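 active means every replicate shows inhibition above about 80%, whatever the replicate mean, limit read from the data; inconclusive means mean inhibition reaches the set limit but some replicate falls short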
# tim23-1 inh: growth inhibitors of tim23-1 mutant yeast | S. cerevisiae tim23-1 growth, BacTiter-Glo luminescence, 24 h | 1.3% of 330,000 active | inhibition, % at 20 µM;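 active means growth inhibition of the mutant yeast at or above 50%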;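 further: temperature-sensitive mutant grown at 25 °C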
# TIM10 inh: TIM10 yeast growth inhibition | S. cerevisiae TIM10 strain growth, BacTiter-Glo luminescence, 24 h | inhibition, % at 10 µM | 1.4% of 330,000 active;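 active means inhibition of 40% or more at the single tested concentration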;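 further: wild-type TIM10 isogenic control strain grown at permissive 25 °C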
# SKKanGAS inh: SKKanGAS growth inhibition; S. pyogenes SKKanGAS, kanamycin growth, BacTiter-Glo, 6 h; inhibition, % at 7.5 µM; 1.3% of 300,000 active; AID 1662;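 active means mean replicate score, as percent of positive control median, at least 50; inconclusive means mean below 50 but one replicate at or above 50; inactive means mean and every replicate below 50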;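 further: strain carries kanamycin resistance gene driven by streptokinase promoter and grows in 40 µg/ml kanamycin; loss of luminescence reflects streptokinase promoter inhibition or plain growth inhibition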
# NLRP3 yeast inh: blocks the NALP3 inflammasome reconstituted in yeast; Yeast reconstituted NLRP3/ASC/caspase-1, beta-gal luminescence, 24 h; inhibition, % at 10 µM; 0.39% of 330,000 active;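 active means inhibition of 50% or more; inactive means inhibition below 50%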
# tim10-1 confirm: tim10-1 yeast growth inhibition, confirmed | shares compounds with tim10-1 inh | S. cerevisiae tim10-1 ts strain growth, BacTiter-Glo, 24 h | inhibition, % at 20 µM | 56% of 7,400 active;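 active means inhibition of yeast growth at or above a set limit in either of two repeat tests at 20 µM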;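 further: tim10-1 mutant grown at permissive 25 °C to find synthetic lethal compounds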
# TIM10 conf: confirmation of TIM10 yeast growth inhibitors. shares compounds with TIM10 inh. S. cerevisiae tim10 strain growth, BacTiter-Glo luminescence, 24 h. inhibition, % at 10 µM. 63% of 4,600 active;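 active means inhibition of yeast growth at or above a set limit in either of two replicates at 10 µM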; further: this counterscreen used the strain with wild-type TIM10
# tim23-1 confirm: confirmation of tim23-1 mutant yeast growth inhibitors | S. cerevisiae tim23-1 growth, BacTiter-Glo luminescence, 24 h | inhibition, % at 20 µM | shares compounds with tim23-1 inh | 83% of 4,400 active;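 active means inhibition above about 39% in either of two replicate wells at 20 µM, limit read from the data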;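 further: temperature-sensitive tim23-1 mutant grown at 25 °C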
# Numbers stand for hits; – = inactive; ? = inconclusive; · = not tested or not shown.
SMILES,tim10-1 inh,PfHsp90 set2,tim23-1 inh,TIM10 inh,SKKanGAS inh,NLRP3 yeast inh,tim10-1 confirm,tim23-1 confirm,others
CCC(C)c1ccc(NC(=S)NCc2cccs2)cc1 (stereo unspecified),56,·,53,54,–,–,55,55,TIM10 conf=44
Cc1cc(NC(=O)COC(=O)CCNS(=O)(=O)c2ccccc2)n(-c2ccccc2)n1,–,·,–,–,–,–,·,·,
CC1CC(C)CN(C(=O)c2ccc(-c3ccc([N+](=O)[O-])cc3)o2)C1 (stereo unspecified),68.8,–,63.0,56.2,–,–,–,45.6,TIM10 conf=58.4
CC1=C(C)CC(C(=O)NCc2cccc(Cl)c2)C(C(=O)O)C1 (stereo unspecified),–,–,–,–,–,–,·,·,
N#Cc1c(N)n(C2OC(CO)C(O)C2O)c2ncnc(N)c12 (stereo unspecified),·,–,·,·,·,·,·,·,
Cc1ccccc1S(=O)(=O)Cc1ccc(C(=O)N(C)C2CCCCC2)o1,–,–,–,–,–,–,·,·,
O=C(O)c1cc(N=Nc2c(O)ccc3ccccc23)cc(C(=O)O)c1,·,–,·,·,·,·,·,·,
Cc1cccc(NC(=O)COC(=O)c2ccc([N+](=O)[O-])o2)c1C,–,–,–,–,–,–,·,·,
COC(=O)c1c(NC(=O)c2ccc([N+](=O)[O-])o2)sc2c1CCN(C(C)C)C2,91,–,91,94,57,–,91,92,TIM10 conf=98
Nc1ccc2nc(SCC(=O)c3ccccc3)sc2c1,–,–,–,–,–,–,·,·,
COc1ccccc1NS(=O)(=O)c1cccc(C(=O)NCC(c2ccc(F)cc2)N2CCOCC2)c1 (stereo unspecified),–,–,–,–,–,–,·,·,
S=c1[nH]nc(-c2ccncc2)n1/N=C/C(Cl)=C\c1ccccc1,56,–,58,67,–,–,50,48,TIM10 conf=58
Cc1ccc(C(=O)OCC(=O)N(C)c2ccccc2)cc1C,40.9,–,53.0,–,–,–,38.1,–,
O=C(Nc1ccc(C2SCCS2)cc1)c1ccccc1,–,·,–,–,–,–,·,·,
O=C(NC1CCCCCC1)C1c2ccccc2C(=O)N1Cc1cccnc1 (stereo unspecified),–,·,–,–,–,–,·,·,
COc1ccccc1CCNC(=O)c1ccc(NC(=O)CC2SC(N3CCCC3)=NC2=O)cc1 (stereo unspecified),–,–,–,–,–,–,·,·,
O=[N+]([O-])c1ccc2c(c1Nc1ccccc1Cl)=NC1(CCCCC1)N=2,–,·,–,–,–,–,·,·,
Cc1ccccc1NC(=O)CCS(=O)(=O)c1ccc(Br)s1,–,–,–,–,–,–,·,·,
COc1ccc(N2N=NN(C(C)C)C2=C(Cl)c2nnnn2-c2ccc(OC)cc2)cc1,·,–,·,·,·,·,·,·,
CN(C)C(=O)c1ccc2c(c1[N+](=O)[O-])C(=O)c1ccccc1C2=O,71,–,61,69,–,–,61,58,TIM10 conf=63
CC(Nc1nc(-c2ccccc2)nc2ccccc12)c1ccccc1 (stereo unspecified),44,–,58,–,–,–,–,–,
Cc1cc(C(=O)COC(=O)c2nccnc2N)c(C)n1C,–,–,–,–,–,–,·,·,
Cc1ccccc1N/C(=N/S(=O)(=O)c1cc(F)ccc1F)c1ccccc1,–,–,–,–,–,–,·,·,
Oc1ccc(Nc2nc(-c3ccccc3)nc3ccccc23)cc1,59,–,61,42,–,–,46,59,TIM10 conf=52
Cc1ccc2c(c1)N=C(c1ccccc1)CC(C(Cl)Cl)=N2,60.0,–,74.2,59.8,–,–,48.0,67.3,TIM10 conf=55.8
SMILES,tim10-1 inh,PfHsp90 set2,tim23-1 inh,TIM10 inh,SKKanGAS inh,NLRP3 yeast inh,tim10-1 confirm,tim23-1 confirm,others
Cn1cc(Br)c(C(=O)NNC(=O)c2cccc(Br)c2)n1,–,–,–,–,–,–,·,·,
C(=N\Nc1nc(-c2ccccc2)cs1)/c1cccnc1,–,–,–,–,–,–,·,·,
O=C(Nc1ccccc1C(=O)N/N=C/c1ccco1)c1ccc(F)cc1,42,–,60,–,–,–,52,59,
N#C/C(=C\c1cccnc1)C(=O)Nc1cccc2ccccc12,61,–,77,60,–,–,58,78,TIM10 conf=73
O=C(Nc1nc(-c2ccccn2)cs1)c1ccc(Br)s1,53,126,56,–,–,–,34,47,
CCCNC(=O)c1oc2ccc3c(c2c1C)C(O)CC(C)(C)O3 (stereo unspecified),–,–,–,–,–,–,·,·,
COc1cccc(C(c2c(C)[nH]n(-c3ccccc3)c2=O)c2c(C)[nH]n(-c3ccccc3)c2=O)c1OC,52,–,63,–,–,–,33,55,
COc1ccc([N+](=O)[O-])c(S(=O)(=O)c2ccccc2)n1,50,·,77,–,–,–,46,47,
CCc1ccc(C2CC(c3ccc(Cl)cc3)=NNC2=O)cc1 (stereo unspecified),–,·,–,–,–,–,·,·,
CC(C)c1ccc(OCC(=O)NCCO)cc1,–,–,–,–,–,–,·,·,
COc1ccc([N+](=O)[O-])c(S(=O)(=O)c2ccc(Cl)cc2)n1,75,109,53,83,–,–,73,86,TIM10 conf=94
O=[N+]([O-])c1ccc(/C=C2\CCC(C3=CCCC3)=C2N2CCOCC2)cc1,52,–,53,–,–,–,61,52,
Clc1ccc(N=c2ssnc2Cl)nc1,57,120,62,85,–,–,77,90,TIM10 conf=47
Cc1[nH]n(-c2ccccc2)c(=O)c1C(C[N+](=O)[O-])c1ccccc1Cl (stereo unspecified),61,–,74,44,–,–,59,75,TIM10 conf=56
Cc1cccc(N2CCN(C(=O)c3ccc4[nH]c(C)c(C)c4c3)CC2)c1C,–,–,–,–,·,–,·,·,
O=Cc1ccc(O)c2ncccc12,44,124,71,54,–,–,–,72,TIM10 conf=75
CC1CCCCN1C(=O)CCS(=O)(=O)c1cccc2nonc12 (stereo unspecified),–,–,–,–,–,–,·,·,
CN1CCN(c2ccccc2NC(=O)c2ccc(-c3cccc([N+](=O)[O-])c3)o2)CC1,·,–,·,·,–,·,·,·,
C[C@@]12CCC3[C@@](CCC4[C@@]3(C)CCC[C@@]4(C)C(=O)N3CCCCC3)(CC1=O)C2 (stereo partly specified),–,–,–,–,·,–,·,·,
O=C(COc1cccc(NC(=O)c2cccs2)c1)c1ccc(F)cc1,46.1,–,52.6,62.0,–,–,40.4,75.7,TIM10 conf=–
Cc1ccc(S(=O)(=O)CC(=O)Nc2nc(-c3ccccc3)cs2)cc1,44.0,·,52.3,–,–,–,45.0,46.9,
COc1ccc(Cl)cc1C(=O)Nn1cnnc1,–,–,–,–,–,–,·,·,
